The record followed here is the supplement of paper PMC8728848.

The full list was thinned out, with the strongest signals kept by preference.

What all share (experiment): glycan array binding signal (z-score within array); higher = stronger binding
What all share (conditions): glycan notation: IUPAC condensed, linker removed

Assay [1] has as its target Fuc(a1-2)Gal(b1-3)GlcNAc(b1-2)Man(a1-3)[Fuc(a1-2)Gal(b1-3)GlcNAc(b1-2)Man(a1-6)]Man(b1-4)GlcNAc(b1-4)GlcNAc. The procedure, abridged:
(§1)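 Columns mapping to the same glycan were averaged after glycan names were converted to IUPAC-condensed notation. The data come from 3228 arrays in the Consortium for Functional Glycomics database, limited to those with an available protein sequence. Binding is reported as a within-array Z-score averaged across arrays of one protein sequence and across linkers.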

Assay [2] concerns the target Fuc(a1-2)Gal(b1-3)[Fuc(a1-4)]GlcNAc(b1-2)Man(a1-3)[Fuc(a1-2)Gal(b1-3)[Fuc(a1-4)]GlcNAc(b1-2)Man(a1-6)]Man(b1-4)GlcNAc(b1-4)[Fuc(a1-6)]GlcNAc(b1-4)[Fuc(a1-6)]GlcNAc. The procedure, abridged:
as §1

Assay [3] addresses Fuc(a1-2)Gal(b1-4)GlcNAc(b1-3)Gal(b1-4)GlcNAc(b1-2)Man(a1-3)[Fuc(a1-2)Gal(b1-4)GlcNAc(b1-3)Gal(b1-4)GlcNAc(b1-2)Man(a1-6)]Man(b1-4)GlcNAc(b1-4)GlcNAc. The procedure, abridged:
as §1

In assay [4] the target is Fuc(a1-2)[Gal(a1-3)]Gal(b1-4)GlcNAc(b1-2)Man(a1-3)[Fuc(a1-2)[Gal(a1-3)]Gal(b1-4)GlcNAc(b1-2)Man(a1-6)]Man(b1-4)GlcNAc(b1-4)GlcNAc. The procedure, abridged:
as §1

Assay [5] addresses Fuc(a1-2)[GalNAc(a1-3)]Gal(b1-4)GlcNAc(b1-3)Gal(b1-4)GlcNAc(b1-3)Gal(b1-4)GlcNAc. The procedure, abridged:
as §1

Assay [6] deals with Fuc(a1-2)[GalNAc(a1-3)]Gal(b1-4)[Fuc(a1-3)]GlcNAc. The procedure, abridged:
as §1

The target in assay [7] is Fuc(a1-3)[Gal(b1-4)]GlcNAc(b1-2)Man. The procedure, abridged:
as §1

In assay [8] the target is Fuc(a1-3)[Gal(b1-4)]GlcNAc(b1-2)Man(a1-3)[Fuc(a1-3)[Gal(b1-4)]GlcNAc(b1-2)Man(a1-6)]Man(b1-4)GlcNAc(b1-4)GlcNAc. The procedure, abridged:
as §1

For assay [9], the target named is Gal(a1-3)[Gal(a1-4)]Gal(b1-4)GlcNAc. The procedure, abridged:
as §1

Assay [10] addresses Gal(b1-3)GalNAc(b1-4)Gal(b1-4)Glc. The procedure, abridged:
as §1

Assay [11] concerns the target Gal(b1-3)[Fuc(a1-4)]GlcNAc(b1-3)Gal(b1-4)[Fuc(a1-3)]GlcNAc. The procedure, abridged:
as §1

The target of assay [12] is Gal(b1-3)[Neu5Ac(b2-6)]GalNAc. The procedure, abridged:
as §1

Assay [13] deals with Gal(b1-4)GlcNAc. The procedure, abridged:
as §1

In assay [14] the target is Gal(b1-4)GlcNAc(a1-6)Gal(b1-4)GlcNAc. The procedure, abridged:
as §1

In assay [15] the target is Gal(b1-4)GlcNAc(b1-2)Man(a1-3)[Man(a1-6)]Man(b1-4)GlcNAc(b1-4)GlcNAc. The procedure, abridged:
as §1

For assay [16], the target named is Gal(b1-4)GlcNAc(b1-2)[Gal(b1-4)GlcNAc(b1-6)]Man(a1-6)[Gal(b1-4)GlcNAc(b1-2)Man(a1-3)]Man(b1-4)GlcNAc(b1-4)[Fuc(a1-6)]GlcNAc. The procedure, abridged:
as §1

Assay [17] concerns the target Gal(b1-4)GlcNAc(b1-3)Gal(b1-4)GlcNAc(b1-2)[Gal(b1-4)GlcNAc(b1-3)Gal(b1-4)GlcNAc(b1-6)]Man(a1-6)[Gal(b1-4)GlcNAc(b1-3)Gal(b1-4)GlcNAc(b1-2)Man(a1-3)]Man(b1-4)GlcNAc(b1-4)GlcNAc. The procedure, abridged:
as §1

Assay [18] deals with Gal(b1-4)GlcNAc(b1-3)Gal(b1-4)GlcNAc(b1-2)[Gal(b1-4)GlcNAc(b1-3)Gal(b1-4)GlcNAc(b1-6)]Man(a1-6)[Gal(b1-4)GlcNAc(b1-3)Gal(b1-4)GlcNAc(b1-2)Man(a1-3)]Man(b1-4)GlcNAc(b1-4)[Fuc(a1-6)]GlcNAc. The procedure, abridged:
as §1

Assay [19] concerns the target Gal(b1-4)GlcNAc(b1-3)Gal(b1-4)GlcNAc(b1-3)Gal(b1-4)GlcNAc(b1-2)Man(a1-3)[Gal(b1-4)GlcNAc(b1-3)Gal(b1-4)GlcNAc(b1-3)Gal(b1-4)GlcNAc(b1-2)Man(a1-6)]Man(b1-4)GlcNAc(b1-4)[Fuc(a1-6)]GlcNAc. The procedure, abridged:
as §1

Assay [20] deals with Gal(b1-4)GlcNAc(b1-3)Gal(b1-4)GlcNAc(b1-6)[Gal(b1-3)]GalNAc. The procedure, abridged: as §1
Assay [21] deals with Gal(b1-6)Gal. The procedure, abridged:
as §1

Assay [22] deals with GalNAc(b1-4)GlcNAc(b1-2)Man. The procedure, abridged: as §1
The target in assay [23] is GalNAc3S(b1-4)GlcNAc. The procedure, abridged: as §1
Assay [24] addresses Glc(b1-6)Glc. The procedure, abridged: as §1

B1: BT4246 (Bacteroides thetaiotaomicron), Q89ZX5 (protein)
chain: MGSSHHHHHHENLYFQGHMASDYLDVVPPEQPNIDDAMSSPTRALGFLYSCYGGVSTDLPSAYLGEINSTTDEYVLPYSWNTDGYWGAYAFNTASSTNQDWLWGTTYQYIGQCYLFLQKLENAGSDIASDAEKEQWRAECQFLVAYYHFATLRRYGPIPITDSYIPMDTPTSEYNGRFHFDYCVDWIANQLDEAAKVLPANRTVTNEWGRATSTIAKAVKARLLLYAASPLWNGSFPYPNWQNENFETPGYGKALVSNTYDKSKWERALAACQEALTLATTSGDRELYDDDEYYSRQSLNLPFVPGVADVEDNKEFLKNVMKMRYAVSTRESEGNKEIIWGLSNQFDFYSRYPLRILKKSDGTWHAGYSGVSPTLYTFEHFYTANGKLPEKDLDFTPSSEWFESAGISSREDIIKLNVGREPRFYAWMAFDGGDYGTKFAAGSPLKLEMRNSEMHGYNPSLFNRDHSVTGFLTQKFVDPVTEFYTAGGSTSGTSAPTILFRLAELYLNVAECHAALGNTQEAIDALNPVRERAGIPKLTLADITNNMTIKDWVHNERFVELWNEGHRFFDVRRWAEGAKYFGANKREGLNAEVQSPTFEEFNKRTTVDAPYVWENRMYLNPVFYNEVYKNPQMVQAPGY
B1: the “glycan array binding signal (z-score)” value in [1] was 3.2; in assay [2], -0.111; in assay [3], 0.084; in assay [4], 2.43; in [5] it was 0.74; in [6] it was -2.1. The “glycan array binding signal (z-score)” value was 0.571 in assay [7]; -0.536 in assay [8]; 0.656 in [9]; 2.02 in [10]; -0.234 in [11]; -0.388 in assay [12]. In addition, the “glycan array binding signal (z-score)” value is -1.31 in [13]; -0.67 in assay [14]; 2.35 in assay [15]; -0.607 in assay [16]; 2.71 in assay [17]; 0.32 in assay [18]. For the same molecule, the “glycan array binding signal (z-score)” value was 0.125 in [19]; -0.514 in assay [20]; 0.501 in assay [21]; -0.775 in assay [22]; 1.88 in assay [23]; -2.27 in assay [24].
